The record followed here is ChEMBL document CHEMBL1157539, “Thousands of chemical starting points for antimalarial lead identification” (Nature, 2010).

What all share (assay type): functional
Assay [1] relates to Plasmodium falciparum. Nature of the assay: GSK_TCMDC: Inhibition of Plasmodium falciparum 3D7 in whole red blood cells, using parasite LDH activity as an index of growth. Test compounds present at 2uM.
The subject of assay [2] is Plasmodium falciparum. The assay is described as follows: GSK_TCMDC: Inhibition of Plasmodium falciparum Dd2 in whole red blood cells, using parasite LDH activity as an index of growth. Test compounds present at 2uM.
The test system of another assay is HepG2. The assay is described as follows: GSK_TCMDC: Percent inhibition of human HepG2 cell line. Test compounds present at 10uM.

In general, Inhibition refers to the share of the control response that was lost under treatment. A low value points to a weak effect.

As for `N#Cc1cccc(NC(=O)Nc2ccc(CC(=O)N3CCc4cc(Cl)c(N5CCN(C/C=C/c6ccccc6)CC5)cc43)cc2)c1`, the Inhibition is given as 91% with Plasmodium falciparum [1], 61% with Plasmodium falciparum [2] and 0% in the assay with HepG2.
With `O=C1C(c2ccccc2)=C(Nc2cc(Cl)cc(Cl)c2)c2ccccc21`, the Inhibition stood at 96% in the assay with Plasmodium falciparum [1], 94% with Plasmodium falciparum [2] and 0% in the assay with HepG2.
Take `O=C(Nc1ccccc1)N(Cc1ccc(-c2cccc(CNC3CCCC3)c2)cc1)C1CCN(Cc2ccccc2)CC1.O=C(O)C(F)(F)F`: the Inhibition came out at 100% in the assay on Plasmodium falciparum [1], 67% in the assay on Plasmodium falciparum [2] and 43% in the assay on HepG2.
As to `COc1ccc(CNc2ncc(-c3ccsc3)c(-c3nccs3)n2)cc1OC`, the Inhibition in the assay with Plasmodium falciparum [1] amounted to 86%; in the assay on Plasmodium falciparum [2], 69%; in the assay with HepG2 it was 10%.
Taken in the same sequence, the figures for `CC(C)Oc1cc2c(cc1NS(=O)(=O)c1ccc(-c3ccc(Cl)cc3)cc1)CCN(C)CC2.Cl` were 99%, 65% and 100%.
As to `Cl.N#Cc1ccc2c(c1)CCN(CCC1CCC(NC(=O)c3cc4ccc(Br)cc4[nH]3)CC1)C2` (stereo unspecified), the Inhibition with Plasmodium falciparum [1] was 100%; in the assay with Plasmodium falciparum [2], 17%; in the assay on HepG2 it was 12%.
For the molecule `CCN(Cc1ccc(-c2ccc(C(F)(F)F)cc2)cc1)C(=O)Cn1c(SCc2cccc(F)c2F)cc(=O)c2cc(CN3CCCCC3)ccc21.Cl`, the figures for the Inhibition with Plasmodium falciparum [1], in the assay on Plasmodium falciparum [2] and in the assay with HepG2 were 100%, 50% and 95%, respectively.
Regarding `CN1CCN(c2ccnc3ccc(NC(=O)Nc4ccc(-c5ccncc5)c5ccccc45)cc23)CC1`, the Inhibition amounted to 100% with Plasmodium falciparum [1], 84% in the assay on Plasmodium falciparum [2] and 76% in the assay with HepG2.
As for `COc1ccc(-c2ccc(Nc3cccc(S(=O)(=O)CCN4CCC(CCN(C)C)CC4)c3)nc2)cn1`, the results for the Inhibition in the assay on Plasmodium falciparum [1], in the assay with Plasmodium falciparum [2] and with HepG2 were 100%, 9% and 44%, respectively.
As for `CN1CCN(c2nc(NCCc3ccc(O)cc3)nc(NCc3ccccc3-c3ccc(C(F)(F)F)cc3)n2)CC1`, the Inhibition in the assay on Plasmodium falciparum [1] came out at 90%; in the assay on Plasmodium falciparum [2], 82%; in the assay with HepG2, 35%.
`COc1ccc(C2NCCc3c2[nH]c2ccccc32)cc1CN1CCN(c2ccc(F)cc2)CC1.Cl` (stereo unspecified): the Inhibition came out at 97% in the assay on Plasmodium falciparum [1], 56% with Plasmodium falciparum [2] and 37% in the assay on HepG2.
As to `O=C(Nc1cccc(-c2ccc(-c3nc4cc(C(F)(F)F)ccc4[nH]3)cc2)c1)c1c[nH]cn1`, the results for the Inhibition with Plasmodium falciparum [1], with Plasmodium falciparum [2] and in the assay on HepG2 were 91%, 21% and 16%, respectively.
Regarding `CCn1cnc2c(N3CCCC3=O)cc(C(=O)N[C@@H](Cc3ccccc3)[C@H](O)CNC3CCCCC3)cc21`, the results for the Inhibition in the assay on Plasmodium falciparum [1], in the assay on Plasmodium falciparum [2] and in the assay on HepG2 were 98%, 94% and 0%, respectively.
Turning to `COc1ccccc1N1CCN(CCCCNC(=O)c2ccc(NC(=O)c3ccc(OC(F)(F)F)cc3)cc2)CC1.Cl`, the Inhibition in the assay with Plasmodium falciparum [1] came to 100%; in the assay with Plasmodium falciparum [2] it was 39%; in the assay on HepG2 it was 29%.
Taken in the same sequence, the figures for `CCCCN(CCCC)CCC(O)C(=Cc1ccc(Cl)cc1Cl)c1ccc(C(F)(F)F)cc1N` (stereo unspecified) were 100%, 99% and 0%.
As to `N#Cc1ccc(-c2ccc(C(=O)NC3CCN(CCN4CCC(c5cn(CCO)c6ccccc56)CC4)CC3)cc2)cc1`, the Inhibition with Plasmodium falciparum [1] was 100%; in the assay on Plasmodium falciparum [2] it was 79%; in the assay on HepG2, 30%.
For `CN1CCCN(Cc2cccc(-c3ccc(NC(=O)c4cccc(Cl)c4)cc3)c2)CC1.O=C(O)C(F)(F)F`, the Inhibition is recorded as 90% in the assay on Plasmodium falciparum [1], 10% in the assay on Plasmodium falciparum [2] and 34% in the assay on HepG2.
